# Assay outcomes: PubChem BioAssay, Broad Institute
# A selection: hits, their analogues and other compounds. The true share with any hit is near 3.4%.
# HSF1 inhib = HSF1 inhibition; NIH3T3-HGL HSE-luciferase, MG132-induced, luminescence 8 h; hits give low values; activity change, negative = inhibition, % at 7.5 µM (by protocol); actives 0.77% (n = 300,000); AID 2098;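 active = more than half of replicate wells show activity change below -50%, luminescence cut by over half; inconclusive = some wells, but at most half, below -50%; inactive = no replicate well below -50%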;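 note: luciferase reports HSF-1 transcriptional activity via heat shock element; 0% = median of DMSO wells and -100% = zero luminescence signal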
# Vif imaging = blocks HIV Vif function; actives 0.35% (n = 340,000); inhibition, % at 7.49 µM; HEK293T cells, Vif self-association by quenched fluorescence, imaging, 24 h; in the data active = inhibition above about 50%, passing the limit was not always enough; inconclusive = no clear call, values can overlap the other calls; inactive = below about 31%
# esBAF inh = inhibitors of esBAF chromatin remodeling in mouse ES cells. Bmi1-luciferase knock-in reporter, 24 h; 100% = twice the neutral-well signal. reporter increase, % at 12.5 µM. actives 2% (n = 350,000); in the data active = activation above about 40%; inconclusive = no clear call, values can overlap the other calls;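 note: 0% = median of the plate's neutral control wells and 100% = double that signal; a rise in the Bmi1 reporter signal indicates esBAF inhibition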
# HSF1 activator = increases HSF-1 driven luciferase reporter signal; actives 1.7% (n = 300,000); NIH3T3-HGL HSF-1 luciferase reporter, MG132, 8 h; 100% = twice DMSO control signal; activation, % at 9 µM;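 active = mean replicate activation of at least 50% with a set share of replicates each reaching 50%; inconclusive = only one of those two conditions met; inactive = mean below 50% and too few replicates reaching it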;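 note: 0% = median of the neutral control wells and 100% = twice that signal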
# * marks the source's active call; other numbers are inactive results; ? = inconclusive; · = no result shown.
SMILES,HSF1 inhib,Vif imaging,esBAF inh,HSF1 activator
CC(C)Oc1cccc(C(=O)NC(=S)Nc2cccnc2)c1,6,-1,·,39
COc1ccccc1C(=O)NCC(=O)N/N=C/c1ccc2c(c1)OCO2,-73*,6,2,-78
O=c1c([N+](=O)[O-])c(NCCN2CCCCCC2)c2ccccc2n1-c1ccccc1,-7,-10,·,0
O=C(NCC(=O)N1CCCCCCC1)c1ccc(Br)o1,2,36,14,-6
COc1ccc(-c2nc3ccc(C)cn3c2NCc2ccc3c(c2)OCO3)cc1,14,11,14,60*
Cc1ccc2[nH]c3c(c2c1)CN(C)CC3,4,-8,3,-12
Cc1occc1C(=O)N/N=C/C=C\c1ccccc1[N+](=O)[O-],11,-3,·,4
Cc1cc(C)c(C)c(S(=O)(=O)N2CCC(C(=O)NCc3ccco3)CC2)c1C,·,-4,0,·
CC(C)NC(=O)N(C)C[C@H]1OCCCC[C@H](C)Oc2ccc(NS(=O)(=O)c3ccccc3)cc2C(=O)N([C@H](C)CO)C[C@@H]1C,·,·,-3,·
COc1cc(-c2cnc3c(NC=O)cc(-c4ccccc4)cn23)cc(OC)c1OC,·,74*,-11,·
Cc1cccc(Nc2nc(N)nc(CCl)n2)c1,14,142*,·,48
CC[n+]1c(/C=C/c2cc([N+](=O)[O-])ccc2O)ccc2ccccc21,-58*,15,43*,-67
O=C(C[C@H]1C[C@@H]2c3cc(NC(=O)CC4CC4)ccc3O[C@@H]2[C@@H](CO)O1)NCCN1CCCCC1,·,·,1,·
COc1cc(C(=O)Nc2ccc(S(=O)(=O)N(C)c3ccccc3)cc2)cc(OC)c1OC,49,-3,·,102*
COC(=O)C1=NN(C(=O)c2ccc(Cl)cc2)C(O)(c2ccccc2)C1 (centres undefined),88,4,-5,142*
C[C@@H]1CCCCO[C@@H](CN(C)S(=O)(=O)c2cn(C)cn2)[C@H](C)CN([C@H](C)CO)C(=O)c2cc(NC(=O)Nc3ccc(F)cc3)ccc2O1,·,·,3,·
COc1cccc(C2C(C(N)=O)=C(C)Nc3nc(-c4cccc(Cl)c4)nn32)c1 (centres undefined),41,-4,-7,99*
CC(=O)c1cc2c(cc1NC(=O)CSc1nc3ccccc3o1)OCO2,51,-1,2,86*
CC1(C(=O)OCC(=O)Nc2ccc3ccccc3c2)CC1(Cl)Cl (centres undefined),29,-2,14,66*
CC1CCCC(C)N1C(=O)CSc1nnc(NC(=O)c2cccs2)s1 (centres undefined),5,109*,11,-1
OC(c1ccc(F)c(F)c1)c1nc(-c2cccs2)cs1 (centres undefined),·,3,14,·
CO[C@@H]1CN(C)C(=O)c2ccc(NC(=O)c3cc(C)on3)cc2OC[C@@H](C)NC[C@H]1C,·,·,3,·
CCC(C)c1ccc(NC(=O)C2CC3CCC2C3)cc1 (centres undefined),13,-5,·,42
COc1cc(/C=N/N=C2/C(=O)Nc3ccccc32)cc(OC)c1O,-72*,4,·,-79
COc1ccc(C/C(C)=N/NC(=S)Nc2ccc(Cl)cc2)cc1,6,-6,-3,-18
SMILES,HSF1 inhib,Vif imaging,esBAF inh,HSF1 activator
Cc1nnc(SCC(=O)c2ccc(Br)cc2)s1,49,-4,·,67*
C/C(=N\NC(=O)c1c[nH]c2ccccc12)c1ccco1,0,-13,51*,8
CN(CCC#N)C(=O)COC(=O)c1c2c(nc3ccccc13)/C(=C\c1ccco1)CC2,·,7,56*,·
COc1ccc(N2CCN(S(=O)(=O)c3cc4c(cc3C)NC(=O)CO4)CC2)cc1,-9,0,0,2
CO[C@H]1CN(C)C(=O)c2cc(NC(=O)Nc3ccccc3)ccc2OC[C@H](C)N(C(C)=O)C[C@H]1C,·,·,-1,·
Cc1noc(C)c1NC(=O)Nc1ccc2c(c1)C(=O)N([C@H](C)CO)C[C@@H](C)[C@H](CN(C)Cc1ccc3c(c1)OCO3)O2,·,·,-6,·
COc1ccc(NC(=O)N(C)C[C@H]2Oc3ccc(NS(=O)(=O)c4ccc(Cl)cc4)cc3C(=O)N([C@H](C)CO)C[C@H]2C)cc1,·,·,-3,·
Cc1cc(C)nc(NS(=O)(=O)c2ccc(NS(=O)(=O)c3ccsc3)cc2)n1,-9,74*,-5,-6
COc1ccc(/C=C/C(=O)c2cc(Cl)ccc2O)c(OC)c1,47,2,·,64*
CN(C)CC(=O)N[C@H]1C=C[C@@H](CC(=O)NCCN2CCCCC2)O[C@H]1CO,·,·,1,·
Cc1cc(Cl)ccc1NC(=O)C1COc2ccccc2O1 (centres undefined),13,-11,30,53*
C[C@@H]1CN([C@@H](C)CO)C(=O)CCCn2cc(nn2)CO[C@@H]1CN(C)C(=O)Nc1ccc(C(C)(C)C)cc1,·,·,14,·
CCc1cnc(N2[C@@H](C#N)[C@@H](c3ccc(C#Cc4ccccc4F)cc3)[C@@H]2CO)s1,·,·,-3,·
CC=Cc1ccc2n(c1=O)C[C@@H]1[C@@H](CO)[C@H](C(=O)NC3CCCC3)N(Cc3ccncc3)[C@H]21 (mixture of isomers),·,·,-2,·
C[C@@H]1CCCCO[C@H](CN(C)C(=O)Nc2ccc3c(c2)OCO3)[C@@H](C)CN([C@H](C)CO)C(=O)c2cc(NC(=O)Nc3ccc4c(c3)OCO4)ccc2O1,·,·,20,·
Cc1noc(C)c1S(=O)(=O)N(C)C[C@H]1Oc2ccc(NC(=O)NC(C)C)cc2CC(=O)N([C@@H](C)CO)C[C@H]1C,·,·,-1,·
COc1ccc(C(=S)NC2CCCCC2)cc1,-5,0,50*,-2
O=C(Nc1cc(F)ccc1F)N1C[C@@H]2[C@H](c3ccccc31)[C@@H](CO)N2CC1CCCC1,·,·,-5,·
Cc1ccccc1S(=O)(=O)NCC[C@H]1CC[C@@H](NC(=O)C2CCCC2)[C@H](CO)O1,·,·,0,·
Cc1ccc(-c2nc3ccccn3c2NCc2ccc3c(c2)OCO3)cc1,16,-4,44*,34
CC(=O)NCC1=C(NC(C)=O)C2CC1C(C)(C)C2C (centres undefined),-53*,·,·,-65
O=C1CCN(CCc2ccccc2)CCN1[C@H](CSc1ccc(Br)cc1)c1ccccc1,10,-2,11,12
Cc1ccccc1-c1nc(-c2ccc(NC(=O)c3cccs3)cc2)no1,16,-20,51*,26
CCCNC(=O)c1cc(Cl)c(NC(=O)C2=CSCCO2)cc1OC,12,-6,92*,26
C[C@H]1CN([C@@H](C)CO)C(=O)c2cc(/C=C/c3ccccc3)cnc2O[C@@H]1CN(C)Cc1ccccc1,·,·,-9,·
SMILES,HSF1 inhib,Vif imaging,esBAF inh,HSF1 activator
CS(=O)(=O)n1c2ccccc2c(=O)n1-c1ccccc1CCl,·,2,56*,·
C=CCOC(=O)/C(=C\c1cccc2ccccc12)NC(=O)c1ccccc1,17,1,56*,35
COc1ccccc1C(=O)N1C[C@H]2[C@@H](c3ccccc31)[C@@H](CO)N2C(=O)C1CCOCC1,·,·,-1,·
COc1ccc(OC)c(-c2cc(C(=O)Nc3cc(C)on3)no2)c1,-64*,63*,-4,-73
O=C(C[C@H]1CC[C@H]2[C@@H](COC[C@@H](O)CN2C(=O)Nc2cccc(Cl)c2)O1)NCCCN1CCOCC1,·,·,9,·
O=C1C(Nc2ccccc2)=C/C(=N/S(=O)(=O)c2cccs2)c2ccccc21,-94*,-7,21,-95
C[C@@H]1CN([C@@H](C)CO)C(=O)c2cc(NS(=O)(=O)c3ccc(Cl)cc3)ccc2O[C@@H](C)CCCCO[C@H]1CN(C)Cc1ccc(C(=O)O)cc1,·,·,-2,·
O=C(NN=Cc1ccc2c(c1)OCO2)c1ccc([N+](=O)[O-])cc1,·,2,·,·
COc1ccc([C@H]2CC(=O)C=C(c3cccc(OC)c3)C2)cc1,·,-2,-1,·
